# Source: the supplement of paper PMC4466140
# Tests used:
# Assay in all cases: SPOT peptide array binding signal intensity (averaged, normalized) (arbitrary units (background-subtracted, floor 0; scale differs between SH3 domains)); higher = stronger binding of the SH3 domain to the peptide
# AgAbp1 = molecular target: AgAbp1
# Outline: (§1)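 GST-fused SH3 domains from four yeast species were expressed in E. coli BL21(DE3), purified on glutathione Sepharose and incubated at 10 μg/ml overnight at 4°C in TBS-based blocking buffer on cellulose membranes carrying synthetic 15-mer peptides, with cysteines replaced by serines. Bound protein was detected with anti-GST antibody, an HRP anti-mouse secondary and luminol, then imaged and quantified with Genespotter. Binding signal is the normalized, background-subtracted spot intensity averaged over replicates, in arbitrary units that differ between domains.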
# AgBbc1 = molecular target: AgBbc1
# Outline: as §1
# AgBem1-D1 = molecular target: AgBem1-D1
# Outline: as §1
# AgBzz1-D1 = molecular target: AgBzz1-D1
# Outline: as §1
# AgBzz1-D2 = molecular target: AgBzz1-D2
# Outline: as §1
# AgCyk3 = molecular target: AgCyk3
# Outline: as §1
# AgFus1 = molecular target: AgFus1
# Outline: as §1
# AgHof1 = molecular target: AgHof1
# Outline: as §1
# AgHse1 = molecular target: AgHse1
# Outline: as §1
# AgLsb1 = molecular target: AgLsb1
# Outline: as §1
# AgLsb4 = molecular target: AgLsb4
# Outline: as §1
# AgMyo5 = molecular target: AgMyo5
# Outline: as §1
# AgNbp2 = molecular target: AgNbp2
# Outline: as §1
# AgRvs167 = molecular target: AgRvs167
# Outline: as §1
# AgSho1 = molecular target: AgSho1
# Outline: as §1
# AgSla1-D1-D2 = molecular target: AgSla1-D1-D2
# Outline: as §1
# AgSla1-D3 = molecular target: AgSla1-D3
# Outline: as §1
# CaAbp1-D1 = molecular target: CaAbp1-D1
# Outline: as §1
# CaAbp1-D2 = molecular target: CaAbp1-D2
# Outline: as §1
# CaBbc1 = molecular target: CaBbc1
# Outline: as §1
# CaBem1-D1 = molecular target: CaBem1-D1
# Outline: as §1
# CaBzz1-D1 = molecular target: CaBzz1-D1
# Outline: as §1
# CaBzz1-D2 = molecular target: CaBzz1-D2
# Outline: as §1
# CaCyk3 = molecular target: CaCyk3
# Outline: as §1
# CaFus1 = molecular target: CaFus1
# Outline: as §1
# CaHof1 = molecular target: CaHof1
# Outline: as §1
# CaHse1 = molecular target: CaHse1
# Outline: as §1
# CaLsb1 = molecular target: CaLsb1
# Outline: as §1
# CaLsb4 = molecular target: CaLsb4
# Outline: as §1
# CaMyo5 = molecular target: CaMyo5
# Outline: as §1
# CaNbp2 = molecular target: CaNbp2
# Outline: as §1
# CaRvs167 = molecular target: CaRvs167
# Outline: as §1
# CaRvs167-3 = molecular target: CaRvs167-3
# Outline: as §1
# CaSho1 = molecular target: CaSho1
# Outline: as §1
# CaSla1-D1-D2 = molecular target: CaSla1-D1-D2
# Outline: as §1
# CaSla1-D3 = molecular target: CaSla1-D3
# Outline: as §1
# ScAbp1 = molecular target: ScAbp1
# Outline: as §1
# ScBbc1 = molecular target: ScBbc1
# Outline: as §1
# ScBem1-D1 = molecular target: ScBem1-D1
# Outline: as §1
# ScBzz1-D1 = molecular target: ScBzz1-D1
# Outline: as §1
# ScBzz1-D2 = molecular target: ScBzz1-D2
# Outline: as §1
# ScCyk3 = molecular target: ScCyk3
# Outline: as §1
# ScFus1 = molecular target: ScFus1
# Outline: as §1
# ScHof1 = molecular target: ScHof1
# Outline: as §1
# ScHse1 = molecular target: ScHse1
# Outline: as §1
# ScLsb1 = molecular target: ScLsb1
# Outline: as §1
# ScLsb2 = molecular target: ScLsb2
# Outline: as §1
# ScLsb3 = molecular target: ScLsb3
# Outline: as §1
# ScLsb4 = molecular target: ScLsb4
# Outline: as §1
# ScMyo3 = molecular target: ScMyo3
# Outline: as §1
# ScMyo5 = molecular target: ScMyo5
# Outline: as §1
# ScNbp2 = molecular target: ScNbp2
# Outline: as §1
# ScPex13 = molecular target: ScPex13
# Outline: as §1
# ScRvs167 = molecular target: ScRvs167
# Outline: as §1
# ScSho1 = molecular target: ScSho1
# Outline: as §1
# ScSla1-D1-D2 = molecular target: ScSla1-D1-D2
# Outline: as §1
# ScSla1-D3 = molecular target: ScSla1-D3
# Outline: as §1
# SpAbp1-D1 = molecular target: SpAbp1-D1
# Outline: as §1
# SpBbc1 = molecular target: SpBbc1
# Outline: as §1
# SpBzz1-D1 = molecular target: SpBzz1-D1
# Outline: as §1
# SpBzz1-D2 = molecular target: SpBzz1-D2
# Outline: as §1
# SpCyk3 = molecular target: SpCyk3
# Outline: as §1
# SpHof1 = molecular target: SpHof1
# Outline: as §1
# SpHof1-2 = molecular target: SpHof1-2
# Outline: as §1
# SpHof1-3 = molecular target: SpHof1-3
# Outline: as §1
# SpHse1 = molecular target: SpHse1
# Outline: as §1
# SpLsb1 = molecular target: SpLsb1
# Outline: as §1
# SpLsb4 = molecular target: SpLsb4
# Outline: as §1
# SpMyo1 = molecular target: SpMyo1
# Outline: as §1
# SpNbp2 = molecular target: SpNbp2
# Outline: as §1
# SpPex13 = molecular target: SpPex13
# Outline: as §1
# SpRvs167 = molecular target: SpRvs167
# Outline: as §1
# SpSla1-D1-D2 = molecular target: SpSla1-D1-D2
# Outline: as §1
# SpSla1-D3 = molecular target: SpSla1-D3
# Outline: as §1
binder,measurement,setting,value
DHPKGPPPPPPPDEK,SPOT peptide array binding signal intensity,AgAbp1,9
same,SPOT peptide array binding signal intensity,AgBbc1,3.75
same,SPOT peptide array binding signal intensity,AgBem1-D1,≤ 0
same,SPOT peptide array binding signal intensity,AgBzz1-D1,1100
same,SPOT peptide array binding signal intensity,AgBzz1-D2,111
same,SPOT peptide array binding signal intensity,AgCyk3,≤ 0
same,SPOT peptide array binding signal intensity,AgFus1,6.5
same,SPOT peptide array binding signal intensity,AgHof1,≤ 0
same,SPOT peptide array binding signal intensity,AgHse1,33
same,SPOT peptide array binding signal intensity,AgLsb1,1.5
same,SPOT peptide array binding signal intensity,AgLsb4,≤ 0
same,SPOT peptide array binding signal intensity,AgMyo5,1710
same,SPOT peptide array binding signal intensity,AgNbp2,7
same,SPOT peptide array binding signal intensity,AgRvs167,1.17
same,SPOT peptide array binding signal intensity,AgSho1,≤ 0
same,SPOT peptide array binding signal intensity,AgSla1-D1-D2,14
same,SPOT peptide array binding signal intensity,AgSla1-D3,297
same,SPOT peptide array binding signal intensity,CaAbp1-D1,1.5
same,SPOT peptide array binding signal intensity,CaAbp1-D2,1
same,SPOT peptide array binding signal intensity,CaBbc1,≤ 0
same,SPOT peptide array binding signal intensity,CaBem1-D1,≤ 0
same,SPOT peptide array binding signal intensity,CaBzz1-D1,2890
same,SPOT peptide array binding signal intensity,CaBzz1-D2,2700
same,SPOT peptide array binding signal intensity,CaCyk3,≤ 0
same,SPOT peptide array binding signal intensity,CaFus1,≤ 0
same,SPOT peptide array binding signal intensity,CaHof1,2.5
same,SPOT peptide array binding signal intensity,CaHse1,6
same,SPOT peptide array binding signal intensity,CaLsb1,≤ 0
same,SPOT peptide array binding signal intensity,CaLsb4,20.5
same,SPOT peptide array binding signal intensity,CaMyo5,38.8
same,SPOT peptide array binding signal intensity,CaNbp2,≤ 0
same,SPOT peptide array binding signal intensity,CaRvs167,0.667
same,SPOT peptide array binding signal intensity,CaRvs167-3,≤ 0
same,SPOT peptide array binding signal intensity,CaSho1,7.5
same,SPOT peptide array binding signal intensity,CaSla1-D1-D2,12
same,SPOT peptide array binding signal intensity,CaSla1-D3,2.75
same,SPOT peptide array binding signal intensity,ScAbp1,4
same,SPOT peptide array binding signal intensity,ScBbc1,3.5
same,SPOT peptide array binding signal intensity,ScBem1-D1,4
same,SPOT peptide array binding signal intensity,ScBzz1-D1,3400
same,SPOT peptide array binding signal intensity,ScBzz1-D2,45
same,SPOT peptide array binding signal intensity,ScCyk3,1
same,SPOT peptide array binding signal intensity,ScFus1,8.5
same,SPOT peptide array binding signal intensity,ScHof1,1
same,SPOT peptide array binding signal intensity,ScHse1,2
same,SPOT peptide array binding signal intensity,ScLsb1,1
same,SPOT peptide array binding signal intensity,ScLsb2,≤ 0
same,SPOT peptide array binding signal intensity,ScLsb3,≤ 0
same,SPOT peptide array binding signal intensity,ScLsb4,0.5
same,SPOT peptide array binding signal intensity,ScMyo3,1750
same,SPOT peptide array binding signal intensity,ScMyo5,1380
same,SPOT peptide array binding signal intensity,ScNbp2,18.5
same,SPOT peptide array binding signal intensity,ScPex13,≤ 0
same,SPOT peptide array binding signal intensity,ScRvs167,0.5
same,SPOT peptide array binding signal intensity,ScSho1,≤ 0
same,SPOT peptide array binding signal intensity,ScSla1-D1-D2,≤ 0
same,SPOT peptide array binding signal intensity,ScSla1-D3,2.5
same,SPOT peptide array binding signal intensity,SpAbp1-D1,8
same,SPOT peptide array binding signal intensity,SpBbc1,≤ 0
same,SPOT peptide array binding signal intensity,SpBzz1-D1,155
same,SPOT peptide array binding signal intensity,SpBzz1-D2,1.75
same,SPOT peptide array binding signal intensity,SpCyk3,≤ 0
same,SPOT peptide array binding signal intensity,SpHof1,1
same,SPOT peptide array binding signal intensity,SpHof1-2,6.5
same,SPOT peptide array binding signal intensity,SpHof1-3,4
same,SPOT peptide array binding signal intensity,SpHse1,87.2
same,SPOT peptide array binding signal intensity,SpLsb1,≤ 0
same,SPOT peptide array binding signal intensity,SpLsb4,≤ 0
same,SPOT peptide array binding signal intensity,SpMyo1,1880
same,SPOT peptide array binding signal intensity,SpNbp2,18.5
same,SPOT peptide array binding signal intensity,SpPex13,10
same,SPOT peptide array binding signal intensity,SpRvs167,≤ 0
same,SPOT peptide array binding signal intensity,SpSla1-D1-D2,10
same,SPOT peptide array binding signal intensity,SpSla1-D3,13
